According to ChEMBL document CHEMBL3988442, “University of Dundee, Small-Polar-MMV Screening Library” (2021):

Assays:
[1] = target: T1, Aspartate--tRNA(Asp/Asn) ligase (Mycobacterium tuberculosis (strain ATCC 25618 / H37Rv)) (UniProt P9WFW3); assay: Assay for Asp RNA synthetase-1 from Mycobacterium tuberculosis; type: functional; set-up: scale not given: direction of the effect not stated beside the values; conditions: 30 µM; further: in the data most compounds retested in dose-response had high values
T1 sequence (whole entry): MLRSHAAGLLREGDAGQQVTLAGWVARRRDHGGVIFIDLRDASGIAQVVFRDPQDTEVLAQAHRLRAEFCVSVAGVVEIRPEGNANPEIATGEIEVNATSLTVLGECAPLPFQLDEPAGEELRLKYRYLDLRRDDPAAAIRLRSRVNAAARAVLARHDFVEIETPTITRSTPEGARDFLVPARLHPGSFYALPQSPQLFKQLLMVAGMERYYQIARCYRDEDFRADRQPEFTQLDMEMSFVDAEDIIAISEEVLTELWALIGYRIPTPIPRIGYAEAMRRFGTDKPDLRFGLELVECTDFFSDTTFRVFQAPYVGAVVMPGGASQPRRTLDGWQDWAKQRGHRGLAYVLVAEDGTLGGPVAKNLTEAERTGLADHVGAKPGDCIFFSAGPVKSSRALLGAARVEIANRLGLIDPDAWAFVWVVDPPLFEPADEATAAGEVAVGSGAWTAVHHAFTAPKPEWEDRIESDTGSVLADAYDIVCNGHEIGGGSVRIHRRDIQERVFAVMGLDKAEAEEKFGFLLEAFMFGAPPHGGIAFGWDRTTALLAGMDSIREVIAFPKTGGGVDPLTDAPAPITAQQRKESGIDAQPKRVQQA

[2] = target: Shiga toxin 2 (Escherichia coli O157:H7) (UniProt P09385+P09386); assay: E. coli 0.157:H7 Shiga Toxin SOP - stx2 screening assay; type: functional; set-up: scale not given: direction of the effect not stated beside the values; conditions: 30 µM

Question: How did the Percent Effect [1] turn out when `O=C(c1cc(C2CC2)on1)N1CC[C@]2(C[C@H](Oc3cccnc3)CO2)C1` was run?
Answer: 6.67%

Question: What about the Percent Effect [2] of the same compound?
Answer: 7.42%

Question: Which results are given for `Cc1occc1C(=O)N1CC[C@@H](N2CCOCC2)[C@@H]1Cc1ccccc1`?
Answer: Percent Effect [1]: 7.49%; Percent Effect [2]: 6.03%

Question: How did the Percent Effect [1] turn out when `COCCN(Cc1nc2c(cnn2C)c(=O)[nH]1)Cc1ccco1` was run?
Answer: 0.88%

Question: What about the Percent Effect [2] of the same compound?
Answer: 22.5%

Question: Which Percent Effect [1] does the source give for `N#Cc1ccc(S(=O)(=O)NC(=O)C2CC2)c(C(F)(F)F)c1` here?
Answer: 4.77%

Question: What about the Percent Effect [2] of the same compound?
Answer: 9.71%

Question: Which Percent Effect [1] does the source give for `CS(=O)(=O)NCC1CCCN(C(=O)c2cc3ccccc3o2)C1` (stereo not given) here?
Answer: 3.19%

Question: And the Percent Effect [2]?
Answer: -22%

Question: Which results are given for `O=C1[C@H]2CC[C@H](CN(Cc3ccccc3OC(F)F)C2)N1CC1CC1`?
Answer: Percent Effect [1]: 4.85%; Percent Effect [2]: 7.93%

Question: How did the Percent Effect [1] turn out when `CCCC(=O)N1CCC(O)(Cn2c(CC)nc3ccccc3c2=O)CC1` was run?
Answer: 0.164%

Question: What about the Percent Effect [2] of the same compound?
Answer: 0.775%

Question: What does the source list for `c1ccc(-c2ncc(CNC3CCc4ncnn4C3)cn2)cc1` (stereo not given)?
Answer: Percent Effect [1]: -0.626%; Percent Effect [2]: 13.4%

Question: How did the Percent Effect [1] turn out when `Cc1nc(C)n(CC2CN(c3ncnc4[nH]ccc34)CCO2)n1` (stereo not given) was run?
Answer: 0.364%

Question: What about the Percent Effect [2] of the same compound?
Answer: -9.54%

Question: How did the Percent Effect [1] turn out when `CC(C)NC(=O)c1nnn(-c2cccc(C(F)(F)F)c2)c1N` was run?
Answer: 0.111%

Question: What about the Percent Effect [2] of the same compound?
Answer: -1.08%

Question: `Cc1ccc(C(=O)N2CCc3c(CNS(C)(=O)=O)cncc3C2)o1` was tested. Which Percent Effect [1] did it give?
Answer: 9.11%

Question: What about the Percent Effect [2] of the same compound?
Answer: -21%

Question: For `CN(Cc1ccc(F)cc1)C(=O)Cn1nc(-c2ccc(F)cc2)oc1=O`, which Percent Effect [1] is on record?
Answer: 5.72%

Question: What about the Percent Effect [2] of the same compound?
Answer: -25.7%

Question: `COc1ccccc1OCC(=O)NS(=O)(=O)c1ccc(C)s1` was tested. Which Percent Effect [1] did it give?
Answer: -0.394%

Question: What about the Percent Effect [2] of the same compound?
Answer: 3.1%

Question: Which Percent Effect [1] does the source give for `COCCn1ccc(NC(=O)Nc2ccc(C(N)=O)c(F)c2)n1` here?
Answer: 2.25%

Question: What about the Percent Effect [2] of the same compound?
Answer: -3.67%

Question: What does the source list for `CC(=O)NCC(=O)N1CCC2(CC1)CN(c1cccnc1)C(=O)CO2`?
Answer: Percent Effect [1]: 2.37%; Percent Effect [2]: -4.09%

Question: How did the Percent Effect [1] turn out when `CCc1ccccc1-n1nnc(C(=O)O)c1-c1ccccn1` was run?
Answer: 6.47%

Question: What about the Percent Effect [2] of the same compound?
Answer: -3.21%

Question: For `CN(C)CCO[C@H]1CN(Cc2cccc(C#N)c2)[C@@H]2COC[C@H]12`, which Percent Effect [1] is on record?
Answer: 1.95%

Question: And the Percent Effect [2]?
Answer: -21.2%

Question: Which results are given for `CSc1ccc(Cl)c(C(=O)N2CCCC(CNS(C)(=O)=O)C2)c1` (stereo not given)?
Answer: Percent Effect [1]: 2.82%; Percent Effect [2]: -37.8%

Question: For `Cc1ccccc1CSc1nc(N)cc(N2CC[C@@H](O)C2)n1`, which Percent Effect [1] is on record?
Answer: 0.861%

Question: And the Percent Effect [2]?
Answer: 5.97%

Question: Which results are given for `O=C1COc2cc(C(=O)NS(=O)(=O)c3ccccc3F)ccc2N1`?
Answer: Percent Effect [1]: -0.702%; Percent Effect [2]: 0.482%

Question: What does the source list for `CN1CCC/C1=N\S(=O)(=O)c1ccc(NC(=O)c2ccc(F)cc2)cc1`?
Answer: Percent Effect [1]: 4.61%; Percent Effect [2]: -109%

Question: How did the Percent Effect [1] turn out when `Cc1noc(C(C)N2CCN(CCC(=O)N3CCCCC3)CC2)n1` (stereo not given) was run?
Answer: -2.64%

Question: And the Percent Effect [2]?
Answer: 7.71%

Question: Which Percent Effect [1] does the source give for `CNc1nc(C)c(C(=O)N2CCCCC2CN2CCCCCC2)s1` (stereo not given) here?
Answer: 1.75%

Question: And the Percent Effect [2]?
Answer: 1.34%

Question: What does the source list for `OC1CCN(Cc2cc3c(cc2Br)OCCO3)CC1`?
Answer: Percent Effect [1]: 2.56%; Percent Effect [2]: -8.4%

Question: What does the source list for `Cc1cc(C(=O)N2CCCC2Cn2nc(C)cc2C)on1` (stereo not given)?
Answer: Percent Effect [1]: 0.681%; Percent Effect [2]: 20%

Question: Which Percent Effect [1] does the source give for `CN(CC(=O)N1CCN(c2ncccn2)CC1)c1ccc(Cl)cn1` here?
Answer: -2%

Question: And the Percent Effect [2]?
Answer: -0.376%

Question: Which Percent Effect [1] does the source give for `CCOC1CCCN(C(=O)c2cnc3c(cnn3C3CCCC3)c2)C1` (stereo not given) here?
Answer: 2.51%

Question: What about the Percent Effect [2] of the same compound?
Answer: 15.6%

Question: What does the source list for `COc1cccc(CN2CCC3(CCN(C(=O)[C@H]4CCCO4)CC3)C2)c1`?
Answer: Percent Effect [1]: 2.09%; Percent Effect [2]: -47.5%

Question: With `Cc1nn(C)c(C)c1C1COCCN1C(=O)Cc1cccc(F)c1` (stereo not given) as the compound, how does the Percent Effect [1] read?
Answer: 1.67%

Question: And the Percent Effect [2]?
Answer: -31%

Question: Which Percent Effect [1] does the source give for `CCn1cc(N2Cc3nc(N4CCN(C)CC4)ncc3C2=O)cn1` here?
Answer: -1.54%

Question: And the Percent Effect [2]?
Answer: -50.9%

Question: With `O=C(COc1cccc(Br)c1)N1CCOCC1c1ncon1` (stereo not given) as the compound, how does the Percent Effect [1] read?
Answer: -0.929%

Question: What about the Percent Effect [2] of the same compound?
Answer: 9.16%

Question: For `CCN(Cc1nc2c(cnn2C)c(=O)[nH]1)Cc1cccs1`, which Percent Effect [1] is on record?
Answer: -1.27%

Question: And the Percent Effect [2]?
Answer: 5.32%

Question: `O=C(Nc1cnn(CCN2CCOCC2)c1)c1ccccc1O` was tested. Which Percent Effect [1] did it give?
Answer: -0.989%

Question: And the Percent Effect [2]?
Answer: -13.8%

Question: For `COc1ccc(OC)c(NC(=O)NCC(O)c2ccc(F)c(F)c2)c1` (stereo not given), which Percent Effect [1] is on record?
Answer: 4.09%

Question: What about the Percent Effect [2] of the same compound?
Answer: -0.389%

Question: With `Cc1ccc(C(=O)N2C[C@H]3CCC[C@@]3(COCc3cccnc3)C2)s1` as the compound, how does the Percent Effect [1] read?
Answer: 6.3%

Question: And the Percent Effect [2]?
Answer: -7.06%

Question: For `CCOc1ncccc1C(=O)N1CCCCC1c1nccs1` (stereo not given), which Percent Effect [1] is on record?
Answer: -1.77%

Question: And the Percent Effect [2]?
Answer: 2.91%

Question: How did the Percent Effect [1] turn out when `O=C(NCCc1ccccc1)C1CCCN(c2ccc3nncn3n2)C1` (stereo not given) was run?
Answer: -2.08%

Question: And the Percent Effect [2]?
Answer: -7.24%

Question: How did the Percent Effect [1] turn out when `CC1CCCCN1C(=O)CN1CCN(c2ccc3nncn3n2)CC1` (stereo not given) was run?
Answer: 0.945%

Question: And the Percent Effect [2]?
Answer: -8.03%

Question: Which results are given for `COc1ccc(CNC(=O)c2nn(C)c3c2CS(=O)(=O)CC3)cc1OC`?
Answer: Percent Effect [1]: -8.6%; Percent Effect [2]: -18.6%

Question: Which Percent Effect [1] does the source give for `CC(Cn1cccn1)NC(=O)NCc1ccc(S(N)(=O)=O)cc1` (stereo not given) here?
Answer: 6.49%

Question: What about the Percent Effect [2] of the same compound?
Answer: 14.9%
